Compounds without any hit were thinned out: in the full panel of roughly 83,000, 20% have a hit.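 Each cell line was grown in a 96-well plate and treated with one concentration of compound for 48 hours. Values below 10 were considered active.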 A number with no mark means an inactive call. The source made the active and inactive calls.

The first assay has as its system UO-31 renal. The assay can be described thus: NCI-60 one-dose screen, 48 h (100 = growth as untreated, 0 = no growth, -100 = all killed). Particulars: 10 µM unless noted.
`CCOC(=O)c1nn(CC(O)c2ccccc2)c(NC(=O)Nc2cccc(F)c2)c1C` (stereo not drawn): the growth was 90.1%.

Consider `O=C(N/N=C\c1ccccc1S(=O)(=O)O)N/N=C/c1ccccc1S(=O)(=O)O`, for which the growth was 92.5%.

Take `CC[C@]12C=CCN3CC[C@@]4(c5ccc(OC)cc5N(C)[C@H]4[C@@](O)(C(=O)OC)[C@@H]1OC(=O)CCC[P+](c1ccccc1)(c1ccccc1)c1ccccc1)[C@@H]32`: the growth is 80%.

For `CCCn1nc(C(=O)N(C)Cc2ccccc2)c2c1CCC(N1CCc3ccccc31)C2` (stereo not drawn), the growth was 81.4%.

As to `C=C1C(=O)O[C@H]2[C@H]1CC/C(COC(=O)/C=C\C(=O)NCc1ccc(Cn3c(=O)sn(CCCl)c3=O)cc1)=C\CC[C@@]1(C)O[C@@H]21`, the growth is 79.9%.

Regarding `COC(=O)c1ccc(NC(=O)Nc2ccc(C(=O)OC)cc2)cc1`, the growth is 96.9%.

As to `O=C(O)c1cn(C2CC2)c2cc(N3CCN(C(=O)Nc4nc(-c5ccc(Br)cc5)cs4)CC3)c(F)cc2c1=O`, the growth was 14%.

Consider `NC(=O)c1c(NC(=O)c2cccc(C(F)(F)F)c2)sc2c1CCC(=O)C2`, for which the growth was -95.9% (active).

In the case of `CC1=C(C(=O)Nc2ccccc2)C(c2ccc3c(c2)OCO3)NC(=S)N1` (stereo not drawn), the growth was 88.2%.

Regarding `NS(=O)(=O)c1ccc(-c2cc(-c3nnc(SCC(=O)Nc4ccc(C(=O)/C=C/c5ccc(Cl)cc5)cc4)n3-c3ccccc3)c3ccccc3n2)cc1`, the growth was 84%.

In the case of `COC(=O)c1cc(Br)ccc1O`, the growth is 95.1%.

Take `C=C1C(=O)O[C@H]2[C@H]1CC/C(COC(=O)/C=C/C(=O)OC/C1=C/CC[C@@]3(C)O[C@H]3[C@H]3OC(=O)C(=C)[C@@H]3CC1)=C\CC[C@@]1(C)O[C@@H]21`: the growth was -41.7% (active).

Regarding `CNC1=CC(=O)c2c(C(=O)OC)c(C)[n+]([O-])c(C)c2C1=O`, the growth is 90.7%.

As to `O=C(Nc1ncccc1OCc1ccccc1)NC1CCCCCC1`, the growth is 85.1%.

`O=C1/C(=C\c2cccc3nccnc23)SC(=S)N1CCc1ccc(O)cc1`: the growth was 62.1%.

For `O=C1/C=C/[C@@H](O)[C@@H]2C[C@@H](O)C[C@H]2/C=C/CCC[C@@H](O)CCO1`, the growth was 108%.

Regarding `Cc1ccc(CNc2c3ccccc3nc3ccccc23)cc1`, the growth is 12%.

As to `Cc1ccnc(Nc2ccc([N+](=O)[O-])c(NCCN3CCOCC3)n2)c1`, the growth is 34.2%.

For the compound `CSc1nn2c(-c3ccc4ccccc4c3)ccnc2c1C#N`, the growth was 16.7%.

As for `COc1cc2nc3sc(C(=O)Nc4ccc(C(=O)OC(C)C)cc4)c(C(=O)Nc4ccc(Cl)cc4C)n3c(=O)c2cc1OC`, the growth was -5.58% (active).

Take `COC(=O)/C=C1/SC(=Nc2ccc([N+](=O)[O-])cc2)N(CCc2c[nH]c3ccc(O)cc23)C1=O`: the growth is 53.5%.

Regarding `O=S1(=O)C=C(c2ccccc2)C(c2ccccc2)=C1`, the growth was -6.37% (active).

Turning to `O=C(O)COc1ccc(Cl)c(Cl)c1`, the growth is 108%.

For the compound `O=C1/C(=C/c2ccccn2)NC(=S)N1c1ccccc1Cl`, the growth is 36.4%.

Regarding `CCS/C(Nc1ccccc1)=C(\C#N)C(=O)Nc1ccc(OC)cc1`, the growth is 50%.

As for `COc1ccc(C(=O)N2c3ccccc3Sc3ccccc32)c(C(F)(F)F)c1`, the growth is 39.8%.

Take `Cc1ccc(-c2csc(NC(=O)c3ccccc3CN3C(=O)c4ccccc4C3=O)n2)cc1`: the growth was 85.9%.

Take `CNC(=O)c1cc(Oc2cccc3nc(NC(=O)Nc4cc(C(F)(F)F)ccc4Cl)ccc23)ccn1`: the growth is 105%.

A further assay concerns TK-10 renal. The assay is described as above. Particulars: 10 µM unless noted.
For the compound `CC(=O)OC[C@]12CC[C@@H]([C@@H](C)c3nnc(-c4ccncc4)o3)[C@@H]1[C@H]1CC[C@@H]3[C@@]4(C)CC[C@H](OC(C)=O)C(C)(C)[C@@H]4CC[C@@]3(C)[C@]1(C)CC2`, the growth was 94.7%.

With `CN(Cc1ccccc1)c1nc(Cl)c(C2CC(c3ccccc3)=NN2c2ccccc2)s1` (stereo not drawn), the growth was 115%.

Consider `CSc1nc(C)c([N+](=O)[O-])c(N)n1`, for which the growth is 89.4%.

On to `CN1CCN(Cc2ccc(NC(=O)c3cncc(C#Cc4cnc(N)c5ccc(F)cc45)c3)cc2C(F)(F)F)CC1`, for which the growth was 24.1%.

In the case of `CN1CCN(C(=O)[C@@]2(C)CC[C@]3(C)CC[C@]4(C)C(=CC[C@@H]5[C@@]6(C)CCC(=O)NC(C)(C)[C@@H]6CC[C@]54C)[C@@H]3C2)CC1`, the growth was 79.4%.

Take `COc1ccc(/C=C2\CN(C(=O)C(Cl)Cl)C/C(=C\c3ccc(OC)cc3)C2=O)cc1`: the growth was 20.4%.

On to `O=C(NNc1cnccn1)c1nc2cc(F)ccc2n2cccc12`, for which the growth is 40.5%.

On to `COc1cc(/C=C2\CN(S(=O)(=O)c3ccccc3)C/C(=C\c3cc(CN4CCCCC4)c(O)c(OC)c3)C2=O)cc(CN2CCCCC2)c1O`, for which the growth is -38.8% (active).

Regarding `COc1ccc(/C=C/C(c2cc(OC)c(OC)c(OC)c2)n2ccnc2)cc1O` (stereo not drawn), the growth is 84.5%.

As to `C/C=C(/C)n1cnc2c(Nc3ccccn3)nc(Cl)nc21`, the growth was 114%.

On to `Oc1ccc(/C=C/c2ccc(O)cc2)cc1`, for which the growth is 61.1%.

With `C#CCOc1cccc(-c2ncnc3cc(NC(=O)C=C)ccc23)c1`, the growth was 13.8%.

As for `CCOC(=O)c1nn(CC(O)c2ccccc2)c(NC(=O)Nc2cccc(F)c2)c1C` (stereo not drawn), the growth was 105%.

Turning to `O=C(N/N=C\c1ccccc1S(=O)(=O)O)N/N=C/c1ccccc1S(=O)(=O)O`, the growth is 100%.

For the compound `CC[C@]12C=CCN3CC[C@@]4(c5ccc(OC)cc5N(C)[C@H]4[C@@](O)(C(=O)OC)[C@@H]1OC(=O)CCC[P+](c1ccccc1)(c1ccccc1)c1ccccc1)[C@@H]32`, the growth is 22.3%.

On to `CCCn1nc(C(=O)N(C)Cc2ccccc2)c2c1CCC(N1CCc3ccccc31)C2` (stereo not drawn), for which the growth is 105%.

As for `C=C1C(=O)O[C@H]2[C@H]1CC/C(COC(=O)/C=C\C(=O)NCc1ccc(Cn3c(=O)sn(CCCl)c3=O)cc1)=C\CC[C@@]1(C)O[C@@H]21`, the growth is 60.9%.

Take `COC(=O)c1ccc(NC(=O)Nc2ccc(C(=O)OC)cc2)cc1`: the growth was 101%.

Turning to `O=C(O)c1cn(C2CC2)c2cc(N3CCN(C(=O)Nc4nc(-c5ccc(Br)cc5)cs4)CC3)c(F)cc2c1=O`, the growth was 34.9%.

Turning to `NC(=O)c1c(NC(=O)c2cccc(C(F)(F)F)c2)sc2c1CCC(=O)C2`, the growth is 5.23% (active).

Turning to `CC1=C(C(=O)Nc2ccccc2)C(c2ccc3c(c2)OCO3)NC(=S)N1` (stereo not drawn), the growth is 97.8%.

As to `NS(=O)(=O)c1ccc(-c2cc(-c3nnc(SCC(=O)Nc4ccc(C(=O)/C=C/c5ccc(Cl)cc5)cc4)n3-c3ccccc3)c3ccccc3n2)cc1`, the growth was 96.4%.

Take `COC(=O)c1cc(Br)ccc1O`: the growth is 95.5%.

With `C=C1C(=O)O[C@H]2[C@H]1CC/C(COC(=O)/C=C/C(=O)OC/C1=C/CC[C@@]3(C)O[C@H]3[C@H]3OC(=O)C(=C)[C@@H]3CC1)=C\CC[C@@]1(C)O[C@@H]21`, the growth is 0.985% (active).

For `CNC1=CC(=O)c2c(C(=O)OC)c(C)[n+]([O-])c(C)c2C1=O`, the growth was 133%.

Consider `O=C(Nc1ncccc1OCc1ccccc1)NC1CCCCCC1`, for which the growth is 94%.

For `O=C1/C(=C\c2cccc3nccnc23)SC(=S)N1CCc1ccc(O)cc1`, the growth is 121%.

For the compound `O=C1/C=C/[C@@H](O)[C@@H]2C[C@@H](O)C[C@H]2/C=C/CCC[C@@H](O)CCO1`, the growth was 115%.

Take `Cc1ccc(CNc2c3ccccc3nc3ccccc23)cc1`: the growth is 35.8%.

Take `Cc1ccnc(Nc2ccc([N+](=O)[O-])c(NCCN3CCOCC3)n2)c1`: the growth was 79.4%.

For the compound `CSc1nn2c(-c3ccc4ccccc4c3)ccnc2c1C#N`, the growth was -2.29% (active).

In the case of `COc1cc2nc3sc(C(=O)Nc4ccc(C(=O)OC(C)C)cc4)c(C(=O)Nc4ccc(Cl)cc4C)n3c(=O)c2cc1OC`, the growth was 6.58% (active).

As to `COC(=O)/C=C1/SC(=Nc2ccc([N+](=O)[O-])cc2)N(CCc2c[nH]c3ccc(O)cc23)C1=O`, the growth is 85.2%.

With `O=S1(=O)C=C(c2ccccc2)C(c2ccccc2)=C1`, the growth was -37.1% (active).

Consider `O=C(O)COc1ccc(Cl)c(Cl)c1`, for which the growth was 116%.

Take `O=C1/C(=C/c2ccccn2)NC(=S)N1c1ccccc1Cl`: the growth was 79.9%.

`CCS/C(Nc1ccccc1)=C(\C#N)C(=O)Nc1ccc(OC)cc1`: the growth was 47.7%.

For the compound `COc1ccc(C(=O)N2c3ccccc3Sc3ccccc32)c(C(F)(F)F)c1`, the growth is 57.4%.

For the compound `Cc1ccc(-c2csc(NC(=O)c3ccccc3CN3C(=O)c4ccccc4C3=O)n2)cc1`, the growth is 94.4%.

On to `CNC(=O)c1cc(Oc2cccc3nc(NC(=O)Nc4cc(C(F)(F)F)ccc4Cl)ccc23)ccn1`, for which the growth is 111%.

(Values after PubChem BioAssay (NCI).)
